Five compounds from PubChem BioAssay can be followed below.

Structures are written as SMILES. Activity calls are given as the source filed them. Unless noted, how the calls were made is not given here.

Assay [1] can be described thus: anti-His antibody binders, primary screen, artefact control for SMM control protein annotation, biochemical, small-molecule microarray, 635 nm fluorescence (AID 1128).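 Further: score merges feature fluorescence with signal-to-noise for each printed compound spot.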 The conditions noted are these: anti-His Alexa647 antibody binding, higher = more signal.
The test system of assay [2] is Human papillomavirus type 1a E7 protein (residues 1-88). In words: HPV1a E7 small-molecule binders, primary screen, biochemical, small-molecule microarray, residues 1-88, 635 nm (AID 1129). The conditions noted are these: small-molecule microarray binding, fluorescence 635 nm; higher = more signal.
The target in assay [3] is Focal adhesion kinase 1 (Homo sapiens) (UniProt Q05397). In words: small-molecule microarray binders of FAK, primary screen, biochemical, 635/667 nm fluorescence, BSA, DTT (AID 1130).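 Further: composite of spot emission at 667 nm and signal to noise over triplicate slides.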 The settings on record: PTK2 binding, 635 nm fluorescence, higher = more signal.
The subject of assay [4] is Fibrinogen (Alexa647-labelled). Put plainly: fibrinogen binders on compound microarrays, profiling panel, artefact control for SMM control-protein annotation, biochemical, small-molecule microarray, 635/667 nm fluorescence (AID 1131).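 Further: z-score merges 667 nm fluorescence with per-spot signal-to-noise over triplicate slides.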 The settings on record: fibrinogen-A647 binding fluorescence, higher = more signal.
For assay [5], the target named is Follistatin (Homo sapiens) (UniProt P19883). In words: follistatin binders on small-molecule microarrays, primary screen, biochemical, small-molecule microarray, 635/667 nm fluorescence (AID 1132). The settings on record: FST binding, 635 nm fluorescence, higher = more signal.
Assay [6] deals with Fibroblast growth factor 2 (Homo sapiens) (UniProt P09038). In words: FGF2 binders on small-molecule microarrays, primary screen, biochemical, small-molecule microarray, 635/667 nm fluorescence (AID 1133). The settings on record: small-molecule microarray binding, FGF2, fluorescence 635/667; higher = more signal.
Assay [7] can be described thus: mitochondrial membrane potential change in A549 cells, profiling panel, cell-based, JC-1 fluorescence, basal, 24 h, 100 nL (AID 1138).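 Further: A549 lung adenocarcinoma cells under basal conditions with no added stimulus; test concentration not given here.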 The settings on record: higher = more signal.
A further assay has as its system Lefty1. In words: Lefty1 binders on small-molecule microarrays, primary screen, biochemical, small-molecule microarray, 635/667 nm fluorescence (AID 1139). The settings on record: small-molecule microarray binding, fluorescence 635/667; higher = more signal.
The test system of assay [8] is wheat germ agglutinin (Triticum aestivum), Alexa647-labelled. Put plainly: wheat germ agglutinin binders on compound microarrays, profiling panel, artefact control for SMM control-protein annotation, biochemical, small-molecule microarray, 635/667 nm fluorescence (AID 1140).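 Further: score merges 667 nm feature emission with signal to noise over triplicate slides.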 The conditions noted are these: WGA-A647 binding, 635 nm fluorescence, higher = more signal.
The target in assay [9] is Luciferin 4-monooxygenase (Photinus pyralis) (UniProt P08659). Put plainly: firefly luciferase enzyme inhibitors, primary screen, biochemical, luminescence, purified enzyme, 2006 set (AID 1141).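 Further: cell-free assay with purified firefly luciferase at 100 ng per well in PBS; test concentration not given here.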 The settings on record: SteadyGlo luminescence, 30 min, higher = more signal, called active from +8 up or from −8 down.
Assay [10] has as its system Wnt5a (protein binding on small-molecule microarray). In words: Wnt5a binders on small-molecule microarray, primary screen, biophysical, 635/667 nm fluorescence (AID 1142).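 Further: fluorescence read at 667 nm with signal to noise per printed feature.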 The settings on record: 635 nm fluorescence, higher = more signal.
A short description of assay [11]: cell viability in Huh7 cells, primary screen, cytotoxicity control for HCV replication inhibitor project, CellTiter-Glo luminescence, basal, 48 h (AID 1143).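 Further: Huh7 hepatoma cells carrying a hepatitis C replication reporter with no stimulus; test concentration not given here.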 The settings on record: Huh7 HCV replicon, higher = more signal, called active from +8 up or from −8 down. A general note: Cellular ATP, detected with luciferase, serves as a proxy for viable cell number.
A short description of assay [12]: P. aeruginosa biofilm formation inhibitors, primary screen, PAO1 strain, BacTiter-Glo luminescence, LB-PBS (AID 1144). The settings on record: 12 h, higher = more signal.
Assay [13] can be described thus: CREB reporter modulators without forskolin, primary screen, cell-based, PC12, CRE-LacZ reporter, unstimulated (AID 1145). The conditions noted are these: no forskolin, luminescence, 4.5 h, higher = more signal, called active from +8 up or from −8 down.
Assay [14] is described as follows: CREB reporter modulators under forskolin, primary screen, cell-based, PC12, CRE-LacZ reporter, forskolin-stimulated (AID 1146).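 Further: PC12 cells with 6xCRE LacZ reporter stimulated by forskolin 10 µM; beta-galactosidase reporter signal reflecting CREB driven transcription.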 The settings on record: luminescence, 4.5 h, higher = more signal, called active from +8 up or from −8 down.
Assay [15] deals with Streptavidin (Streptomyces avidinii) (UniProt P22629). In words: streptavidin binders on small-molecule microarray, primary screen, artefact control for SMM compound annotation, biophysical, 635/667 nm fluorescence (AID 1147).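 Further: signal reflects streptavidin binding to arrayed compounds as a control protein.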 The settings on record: streptavidin binding, higher = more signal.
Assay [16] can be described thus: small-molecule binders of probe aInhba, primary screen, biochemical, small-molecule microarray, 635/667 nm fluorescence (AID 1148).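 Further: score merges 667nm spot fluorescence with signal-to-noise for antibody binding to printed compounds.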 The settings on record: higher = more signal.
Assay [17] deals with Torsin-1A (Homo sapiens) (UniProt O14656). Put plainly: torsin A binders from cell lysate, primary screen, small-molecule microarray, wild-type, 635/667 nm (AID 1149). The settings on record: COS7 hTOR1A-WT lysate, 635 nm fluorescence, higher = more signal.
Assay [18] has the same target. Put plainly: small-molecule binders of mutant TOR1A in lysate, primary screen, cell lysate, small-molecule microarray, COS7 lysate, 635/667 nm fluorescence (AID 1150).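 Further: score pools 667 nm emission and signal to noise measuring lysate protein binding.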 The conditions noted are these: COS7 hTOR1A mutant lysate, 635 nm fluorescence, higher = more signal.
Assay [19] deals with Sonic hedgehog protein (Shh). Put plainly: small-molecule binders of Shh protein, primary screen, biochemical, small-molecule microarray, 635/667 nm fluorescence (AID 1151).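 Further: Shh protein binding to compounds spotted on small-molecule microarray slides; score combines spot fluorescence intensity with signal-to-noise across triplicate slides.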 The conditions noted are these: small-molecule microarray binding, 635 nm fluorescence; higher = more signal.

Chain of Streptavidin (Streptomyces avidinii) (P22629 whole entry, looked up): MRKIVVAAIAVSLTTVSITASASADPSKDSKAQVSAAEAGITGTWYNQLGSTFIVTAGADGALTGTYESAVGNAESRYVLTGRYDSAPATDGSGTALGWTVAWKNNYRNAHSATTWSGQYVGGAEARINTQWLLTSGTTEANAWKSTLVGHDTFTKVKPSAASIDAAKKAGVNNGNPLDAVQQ
Chain of Focal adhesion kinase 1 (Homo sapiens) (Q05397 whole entry, looked up): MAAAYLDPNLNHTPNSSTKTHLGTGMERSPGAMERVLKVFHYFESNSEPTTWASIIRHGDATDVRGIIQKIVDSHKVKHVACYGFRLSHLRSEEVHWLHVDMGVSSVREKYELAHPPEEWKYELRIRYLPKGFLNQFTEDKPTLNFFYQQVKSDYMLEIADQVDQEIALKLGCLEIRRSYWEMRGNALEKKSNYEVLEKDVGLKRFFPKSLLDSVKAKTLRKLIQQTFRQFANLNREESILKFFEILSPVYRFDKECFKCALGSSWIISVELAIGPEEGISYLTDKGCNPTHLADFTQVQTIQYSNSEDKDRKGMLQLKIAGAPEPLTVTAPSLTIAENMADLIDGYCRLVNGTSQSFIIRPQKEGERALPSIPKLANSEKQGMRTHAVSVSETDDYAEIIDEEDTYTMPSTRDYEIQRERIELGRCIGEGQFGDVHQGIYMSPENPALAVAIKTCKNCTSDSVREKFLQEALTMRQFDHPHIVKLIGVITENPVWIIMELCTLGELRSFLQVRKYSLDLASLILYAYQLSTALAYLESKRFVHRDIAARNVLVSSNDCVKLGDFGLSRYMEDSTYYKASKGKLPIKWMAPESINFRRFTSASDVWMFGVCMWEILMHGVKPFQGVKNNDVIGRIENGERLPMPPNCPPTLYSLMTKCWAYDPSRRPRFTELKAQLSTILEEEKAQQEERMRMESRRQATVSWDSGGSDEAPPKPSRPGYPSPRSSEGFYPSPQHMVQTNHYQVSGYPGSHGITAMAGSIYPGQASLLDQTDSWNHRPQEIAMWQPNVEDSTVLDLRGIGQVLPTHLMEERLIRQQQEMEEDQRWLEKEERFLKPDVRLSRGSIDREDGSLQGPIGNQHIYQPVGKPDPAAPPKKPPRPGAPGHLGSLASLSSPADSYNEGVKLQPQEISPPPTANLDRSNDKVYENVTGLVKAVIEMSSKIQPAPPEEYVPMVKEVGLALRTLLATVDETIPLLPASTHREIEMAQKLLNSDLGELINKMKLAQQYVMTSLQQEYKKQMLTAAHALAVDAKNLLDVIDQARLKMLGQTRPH
Chain of Follistatin (Homo sapiens) (P19883 whole entry, looked up): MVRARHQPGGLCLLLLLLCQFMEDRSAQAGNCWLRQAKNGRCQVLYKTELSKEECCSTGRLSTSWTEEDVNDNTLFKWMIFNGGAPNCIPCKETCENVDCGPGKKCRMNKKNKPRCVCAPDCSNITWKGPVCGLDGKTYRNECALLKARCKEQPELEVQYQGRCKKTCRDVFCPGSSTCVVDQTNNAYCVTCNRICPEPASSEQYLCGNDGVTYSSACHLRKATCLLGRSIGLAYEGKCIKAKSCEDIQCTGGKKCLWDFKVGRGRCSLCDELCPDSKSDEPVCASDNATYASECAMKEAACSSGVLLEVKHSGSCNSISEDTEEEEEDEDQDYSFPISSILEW
Chain of Luciferin 4-monooxygenase (Photinus pyralis) (P08659 whole entry, looked up): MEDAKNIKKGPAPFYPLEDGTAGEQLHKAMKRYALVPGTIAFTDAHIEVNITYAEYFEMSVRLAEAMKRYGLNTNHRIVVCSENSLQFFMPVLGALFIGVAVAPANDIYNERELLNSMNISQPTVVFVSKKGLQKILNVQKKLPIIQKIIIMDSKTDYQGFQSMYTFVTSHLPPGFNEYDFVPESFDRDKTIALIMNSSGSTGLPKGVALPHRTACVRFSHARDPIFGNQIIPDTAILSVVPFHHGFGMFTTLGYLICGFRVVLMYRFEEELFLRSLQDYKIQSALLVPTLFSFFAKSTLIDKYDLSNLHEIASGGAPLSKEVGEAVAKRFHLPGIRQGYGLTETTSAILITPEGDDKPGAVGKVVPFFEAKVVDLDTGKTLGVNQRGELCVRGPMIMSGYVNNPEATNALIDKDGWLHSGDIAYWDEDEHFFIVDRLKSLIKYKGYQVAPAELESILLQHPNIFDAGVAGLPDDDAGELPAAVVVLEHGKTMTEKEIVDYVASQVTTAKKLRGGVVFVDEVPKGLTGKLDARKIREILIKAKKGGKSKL
Chain of Torsin-1A (Homo sapiens) (O14656 whole entry, looked up): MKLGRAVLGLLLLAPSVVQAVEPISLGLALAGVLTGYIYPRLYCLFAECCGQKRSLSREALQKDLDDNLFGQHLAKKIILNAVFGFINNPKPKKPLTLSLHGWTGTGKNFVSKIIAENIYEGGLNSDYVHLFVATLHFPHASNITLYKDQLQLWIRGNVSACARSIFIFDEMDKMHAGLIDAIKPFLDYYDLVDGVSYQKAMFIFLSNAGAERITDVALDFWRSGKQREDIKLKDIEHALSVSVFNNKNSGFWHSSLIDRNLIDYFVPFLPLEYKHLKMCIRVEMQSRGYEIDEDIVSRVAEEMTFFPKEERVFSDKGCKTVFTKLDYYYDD
Chain of Fibroblast growth factor 2 (Homo sapiens) (P09038 whole entry, looked up): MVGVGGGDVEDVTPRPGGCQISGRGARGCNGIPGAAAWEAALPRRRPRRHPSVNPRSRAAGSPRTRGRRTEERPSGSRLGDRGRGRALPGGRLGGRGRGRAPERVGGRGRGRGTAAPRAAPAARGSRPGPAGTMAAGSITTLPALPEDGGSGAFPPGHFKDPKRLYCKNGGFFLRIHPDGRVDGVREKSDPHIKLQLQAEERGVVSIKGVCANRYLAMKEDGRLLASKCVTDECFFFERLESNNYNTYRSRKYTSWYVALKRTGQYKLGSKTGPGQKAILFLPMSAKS

In the case of `CN1C(=O)C2C=CC(C(O)c3cc(C(F)(F)F)cc(C(F)(F)F)c3)N(N3CCCCC3)C2C1=O` (stereo not given), the composite z-score was 1.13 in assay [1]; 1.03 in assay [2]; 0.428 in assay [3]; 0.62 in assay [4]; -0.165 in assay [5]; -0.397 in assay [6]. For the same compound, the composite z-score was -0.4 in the assay with Lefty1; 0.615 in [8]; 0.209 in assay [10]; -0.0121 in [15]; 0.0047 in assay [16]; -0.083 with Torsin-1A (Homo sapiens) [17]. Besides, the composite z-score with Torsin-1A (Homo sapiens) [18] is 0.502; in [19], 0.035. The z-score in [7] was -0.0918; in assay [9] it was -1.48 (inactive); in assay [11], 0.401 (inactive); in [12] it was -0.15 (inactive); in [13] it was 0.44 (inactive); in assay [14], -0.411 (inactive).
Consider `COCCOC(=O)N1C(=O)[C@@]2(c3cc(C#Cc4ccc(OC)cc4)ccc31)[C@H](c1ccccc1OCCO)N1[C@H](c3ccccc3)[C@H](c3ccccc3)OC(=O)[C@H]1[C@@H]2C(=O)N1CCN(c2ncccn2)CC1`, for which the composite z-score in assay [1] was 2.12; in assay [2], 1.18; in assay [3] it was 0.863; in assay [4], -0.134; in [5] it was 0.803; in [6] it was 0.404. The composite z-score in the assay with Lefty1 is 0.361; in [8], 0.816; in assay [10], 0.418; in [15], 0.226; in assay [16] it was -0.0405; in the assay with Torsin-1A (Homo sapiens) [17], 0.617. The values for the composite z-score (with Torsin-1A (Homo sapiens) [18]; in assay [19]) were 0.374 and 1.05, respectively. The z-score in assay [7] is -1.18; in assay [9] it was -1.1 (inactive); in assay [11], -0.915 (inactive); in assay [12], -0.418 (inactive); in assay [13] it was -0.199 (inactive); in assay [14] it was 0.298 (inactive).
For `Cc1ccc(S[C@]2(C(=O)NC(C)C)CC(=O)N(Cc3ccccc3Cl)[C@@H]2c2ccc(CO)cc2I)cc1`, the composite z-score is 3.21 in [1]; 0.164 in [2]; -0.0745 in assay [3]; 0.628 in assay [4]; 0.237 in assay [5]; -0.934 in assay [6]. For the same compound, the composite z-score in the assay with Lefty1 is -0.658; in assay [8], 0.648; in assay [10] it was -0.615; in assay [15], -0.265; in assay [16], -0.224; in the assay with Torsin-1A (Homo sapiens) [17], -1.85. In addition, the composite z-score with Torsin-1A (Homo sapiens) [18] is -1.25; in [19] it was -0.008. The z-score in assay [7] was 0.905; in [9], -0.102 (inactive); in assay [11], -2.03 (inactive); in [12], 0.248 (inactive); in assay [13] it was -0.374 (inactive); in assay [14], 2.53 (inactive).
Turning to `CCCCN1CC=CC23O[C@@H]4/C=C\CCC(C)OC(=O)C4[C@H]2C(=O)N(CCCCCO)[C@@H]3C1=O` (stereo not given in full), the composite z-score in assay [1] is -0.383; in assay [2], -0.69; in assay [3], -0.883; in assay [4], -0.773; in assay [5], -1.13; in assay [6], -0.781. Further, the composite z-score with Lefty1 was -0.234; in assay [8] it was -0.245; in assay [10] it was -0.612; in [15], -1.24; in assay [16] it was -0.246; with Torsin-1A (Homo sapiens) [17], -1.6. The composite z-score with Torsin-1A (Homo sapiens) [18] was -1.78; in assay [19] it was -0.0223. In addition, the z-score in assay [7] was -0.175; in assay [9] it was 0.762 (inactive); in assay [11] it was 0.0396 (inactive); in assay [12], -0.398 (inactive); in [13], 0.191 (inactive); in assay [14] it was -0.0864 (inactive).
As to `CCOC(=O)C[C@H]1[C@H](OC(=O)c2cc3ccccc3oc2=O)[C@@H](NC(=O)C2CCCCC2)c2cc(OCCCO)ccc2N1C(=O)c1ccccc1`, the composite z-score was 0.127 in assay [1]; 0.942 in [2]; 0.711 in assay [3]; 0.799 in assay [4]; 0.786 in assay [5]; 1.48 in assay [6]. The composite z-score in the assay with Lefty1 is 0.558; in assay [8] it was 0.667; in [10], -0.0359; in assay [15], 0.191; in assay [16], -0.0245; in the assay with Torsin-1A (Homo sapiens) [17] it was 0.046. The composite z-score with Torsin-1A (Homo sapiens) [18] is 0.159; in assay [19] it was 0.705. The z-score in [7] is -0.353; in [9] it was -0.196 (inactive); in assay [11], -3.06 (inactive); in [12], 0.838 (inactive); in [13], 11 (active); in assay [14] it was -1.65 (inactive).
